Each structure is given as a SMILES string. About 79,000 compounds went through this panel and 15% of them were active in at least one assay; those are over-represented in the sample as a whole. A number with no mark means an inactive call. The source made the active and inactive calls. No stated cut-off is given here; in the data, active means growth inhibition above about 70%; inactive means the rest.

Assay [1] can be described thus: NCI Yeast Anticancer Drug Screen. Data for the wt2 strain (AID 169).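 Further: 0% = growth of vehicle-treated yeast cultures.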 The note with it: S. cerevisiae wt2 strain growth inhibition, hits give high values. An outline of the steps:
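Growth of compound-treated yeast is measured and expressed as inhibition relative to vehicle-only controls.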

The nature of assay [2]: NCI Yeast Anticancer Drug Screen. Data for the mlh1 strain (AID 171).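 Further: 0% = growth of vehicle-treated control cultures of the same strain.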 The note with it: S. cerevisiae mlh1 strain growth inhibition, hits give high values. The method in brief:
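Test agents were incubated with yeast bearing a defined DNA damage repair or cell cycle control alteration; values are growth inhibition normalised to vehicle-treated cultures.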

Assay [3] can be described thus: NCI Yeast Anticancer Drug Screen. Data for the sgs1 strain (AID 173).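 Further: 0% = growth of vehicle-only control cultures.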 The note with it: S. cerevisiae sgs1 mutant, hits give high values. An outline of the steps:
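Strain with an altered DNA repair or cell cycle pathway exposed to compound. Growth then measured. Value = inhibition versus vehicle control.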

Assay [4] is described as follows: NCI Yeast Anticancer Drug Screen. Data for the mlh1 rad18 strain (AID 175). The note with it: S. cerevisiae mlh1 rad18 strain growth inhibition, hits give high values. An outline of the steps:
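A repair-deficient yeast strain is exposed to test compound, and growth is scored relative to vehicle-treated controls.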

Assay [5] is described as follows: NCI Yeast Anticancer Drug Screen. Data for the rad18 strain (AID 177). The note with it: S. cerevisiae rad18 mutant growth inhibition, hits give high values. The method in brief:
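DNA-repair-defective yeast; compound treatment; growth inhibition scored against vehicle.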

`Br[Se]c1ccccn1`: the growth inhibition in assay [1] (at 1.2 µM) is 1%; in assay [1] (at 3.7 µM) it was 14%; in assay [1] (at 11.0 µM), 80% (active); in assay [1] (at 33.0 µM) it was 99% (active); in assay [1] (at 100.0 µM), 99% (active); in assay [2] (at 1.2 µM), -1%. The growth inhibition in assay [2] (at 3.7 µM) is 22%; in assay [2] (at 11.0 µM), 84% (active); in assay [2] (at 33.0 µM), 99% (active); in assay [2] (at 100.0 µM), 99% (active); in assay [3] (at 1.2 µM), 0%; in assay [3] (at 3.7 µM) it was 23%. The growth inhibition in assay [3] (at 11.0 µM) was 83% (active); in assay [3] (at 33.0 µM) it was 99% (active); in assay [3] (at 100.0 µM) it was 99% (active); in assay [4] (at 5.0 µM (retest, dose inferred, filed as 0.5)), 31%; in assay [4] (at 50.0 µM (retest, dose inferred, filed as 5.0)), 99% (active); in assay [4] (at 50.0 µM), 99.7% (active). Moreover, the growth inhibition in assay [5] (at 1.2 µM) was 1%; in assay [5] (at 3.7 µM), 65%; in assay [5] (at 11.0 µM), 96% (active); in assay [5] (at 33.0 µM), 98% (active); in assay [5] (at 100.0 µM) it was 98% (active).

(Values after PubChem BioAssay (NCI).)
